Among the data in PubChem BioAssay AID853 (Columbia University Molecular Screening Center, 2007) are fraction fluorescence in grains and inhibition values, retold here.

SMILES strings stand for the structures. About 200 (0.43%) of roughly 47,000 compounds were called active. Another 1% or so got no clear call; they are omitted. This is one part of a sample in which actives are shown more often than they occur.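 How the source made its calls: active means inhibition of aggregate fluorescence above about 70%, also judged a hit by eye on the cell image (limit read from the data, passing the limit was not always enough); inconclusive means no rule stated for this call; inactive means not judged a hit on image review.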

A short description of this assay: clearance of mutant huntingtin inclusions, primary screen, imaging, HeLa Exon1htt(103Q)mCFP, confocal imaging (AID 853).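 Further: cells exposed to compound for three days before fixation.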 The settings on record: aggregate imaging, at 1.5 µM; fraction fluorescence in grains: measured here: aggregate grain fluorescence fraction, stronger effect = lower value; inhibition: stronger effect = higher value, zero = plate's median compound well.
On to `Cc1ccc(-n2nc3c(c2NC(=O)CCC2CCCCC2)CS(=O)C3)cc1` (centres undefined), for which the fraction fluorescence in grains was found to be 38.7 and the inhibition was 17.6% (inactive).

On to `CCC(=O)c1ccc(OCC(O)CN2CC(C)OC(C)C2)cc1` (centres undefined), for which the fraction fluorescence in grains is 7.49 and the inhibition is 75% (active).

`CC(C)c1nc(N2CCOCC2)c(C#N)c2c1COC(C)(C)C2`: the fraction fluorescence in grains was 31.9 and the inhibition was 13.4% (inactive).

For `Cc1c(NC(=O)c2cc(-c3ccc(Cl)s3)nc3ccccc23)c(=O)n(-c2ccccc2)n1C`, the fraction fluorescence in grains turned out to be 26.1 and the inhibition is 21.8% (inactive).

As for `COc1ccc(-n2c(C)csc2=S)cc1`, the fraction fluorescence in grains stood at 15.4 and the inhibition was 22.6% (inactive).

`CCOc1ccc(N(CC(=O)NC2CCCCCC2)S(=O)(=O)c2c(C)[nH]c(=O)[nH]c2=O)cc1`: the fraction fluorescence in grains is 41.2 and the inhibition is -15.2% (inactive).

As to `Cn1c(CO)cnc1SCc1ccccc1`, the fraction fluorescence in grains is 10.9 and the inhibition is 71.7% (active).

`COc1ccc(NC(=O)COC(=O)Cn2c(C)nc3ccccc32)cc1OC`: the fraction fluorescence in grains was determined as 48.2 and the inhibition is -28% (inactive).

In the case of `COc1ccc(/C=C(\NC(=O)c2ccc(OC)c(OC)c2)C(=O)NCCc2c[nH]c3ccccc23)cc1`, the fraction fluorescence in grains is 62.4 and the inhibition was -62.1% (inactive).

With `CC(Sc1nnc(Cc2ccc([N+](=O)[O-])cc2)o1)C(N)=O` (centres undefined), the fraction fluorescence in grains stood at 30.7 and the inhibition is 0.3% (inactive).

Turning to `Cn1c(SCC(=O)N2CCOCC2)nnc1-c1ccc(NC(=O)c2ccccc2F)cc1`, the fraction fluorescence in grains was found to be 22.6 and the inhibition is -25.1% (inactive).

For the molecule `COc1ccc(CNC(=O)CCn2cccc2)cc1`, the fraction fluorescence in grains stood at 29.6 and the inhibition was -25.4% (inactive).

As for `COc1ccc(C(=O)NCCc2ccc(S(N)(=O)=O)cc2)cc1OC`, the fraction fluorescence in grains stood at 43.5 and the inhibition is -18.4% (inactive).

Take `Cc1sc2nc(SCC(N)=O)n(C)c(=O)c2c1C`: the fraction fluorescence in grains amounted to 18.7 and the inhibition was -1.9% (inactive).

With `Cn1sc(NC(=O)c2ccccc2)nc1=O`, the fraction fluorescence in grains stood at 24.3 and the inhibition is -16.8% (inactive).

As to `COc1ccc(-n2c(SCC(=O)NCc3cccs3)nnc2-c2ccoc2C)cc1`, the fraction fluorescence in grains is 22.6 and the inhibition was 33.8% (inactive).

For `CCSc1nnc(NC(=O)Cc2ccccc2OC)s1`, the fraction fluorescence in grains stood at 52.6 and the inhibition was -25.1% (inactive).

Consider `CCN(CC)c1ccc(NC(=O)c2ccc(Cl)nc2)cc1`, for which the fraction fluorescence in grains is 60.1 and the inhibition was -95.5% (inactive).

With `CCOc1ccc2c(c1)C(c1ccc(C)cc1)=NNC(c1ccc(C)cc1)=N2`, the fraction fluorescence in grains worked out at 11 and the inhibition is 38.1% (inactive).

`Cc1nnc(SCC(=O)NCCOc2ccc(Cl)cc2)n1-c1ccccc1`: the fraction fluorescence in grains was 36.3 and the inhibition was 2.1% (inactive).

As to `Cc1cc(C)n(-c2c(F)c(F)c(COC(=O)c3ccccc3)c(F)c2F)n1`, the fraction fluorescence in grains is 25.1 and the inhibition was -56.6% (inactive).

For `O=C(Oc1ccc([N+](=O)[O-])cc1)c1ccc2ccccc2n1`, the fraction fluorescence in grains was found to be 23.8 and the inhibition was 33% (inactive).

As for `CCOC(=O)Cn1c2c(c(-c3ccccc3OC)cc1=O)CCCC2`, the fraction fluorescence in grains was 9.78 and the inhibition is 75.9% (active).

With `COc1ccc(Cl)cc1C(=O)NCC#N`, the fraction fluorescence in grains came out at 28.6 and the inhibition was 27.9% (inactive).

On to `Cc1cc2cc(CN(Cc3cccs3)Cc3nnnn3CC3CCCO3)c(=O)[nH]c2cc1C` (centres undefined), for which the fraction fluorescence in grains stood at 18 and the inhibition is 47.9% (inactive).

Turning to `CCOc1ccc(NC(=O)Nc2cc(C)on2)cc1`, the fraction fluorescence in grains was 23.9 and the inhibition was -47.8% (inactive).

As to `Cc1ccc(-n2ccc(=O)c(C(=O)O)n2)cc1`, the fraction fluorescence in grains was 23.5 and the inhibition is 0.4% (inactive).

As for `CCCCCCC12CCC(C(=O)O)(CC1)CC2`, the fraction fluorescence in grains was found to be 16.8 and the inhibition was 6% (inactive).

`ONC(=Nc1ccc(Cl)cc1)c1ccccc1Cl`: the fraction fluorescence in grains amounted to 37.5 and the inhibition was 2.4% (inactive).

Consider `COc1ccc2c3c(c(=O)oc2c1OCC(=O)C(C)(C)C)CCCC3`, for which the fraction fluorescence in grains came out at 20.5 and the inhibition was -3.3% (inactive).

Turning to `Cc1nc(-c2ccccc2)sc1-c1nc(-c2ccccc2)ncc1S(=O)(=O)c1ccccc1`, the fraction fluorescence in grains was 41.3 and the inhibition was 7.6% (inactive).

`O=C(c1ccc2c(c1)OCO2)N1CCOCC1`: the fraction fluorescence in grains stood at 22 and the inhibition is -3.2% (inactive).

For `Cc1cc(C)c2c(-n3cccc3)c(NC(=O)OCc3ccccc3)sc2n1`, the fraction fluorescence in grains came out at 37.4 and the inhibition was -74.7% (inactive).

As for `Cc1cc(C)nc(SCc2ccccc2C#N)n1`, the fraction fluorescence in grains came to 35.4 and the inhibition was -3.8% (inactive).

In the case of `O=C(NC1CCc2ccccc21)C12CN(Cc3ccccc3)CC1C(c1cccc([N+](=O)[O-])c1)=NO2` (centres undefined), the fraction fluorescence in grains came to 39 and the inhibition was -1.5% (inactive).

As to `CN1C(=O)CC(N2CCN(c3ccccn3)CC2)C1=O` (centres undefined), the fraction fluorescence in grains came to 29.4 and the inhibition was -42.3% (inactive).

On to `Cc1ccnc(SCCn2c(N(C)Cc3ccccc3)nc3c2c(=O)n(C)c(=O)n3C)n1`, for which the fraction fluorescence in grains came to 35.6 and the inhibition is -10.6% (inactive).

On to `CCS(=O)(=O)N1CCN(C(=O)c2cccs2)CC1`, for which the fraction fluorescence in grains was determined as 32.5 and the inhibition was 27.2% (inactive).

Regarding `O=C(NC1(C(F)(F)F)NC(=O)N(Cc2cccnc2)C1=O)c1ccccc1Cl` (centres undefined), the fraction fluorescence in grains was 32.6 and the inhibition is 13.2% (inactive).

As to `COCCN(C(=O)c1ccco1)c1nnc(-c2ccc(OC)cc2)s1`, the fraction fluorescence in grains was 39.8 and the inhibition is -2.8% (inactive).

In the case of `Cc1cccc(NC(=O)CSc2nc3c(c(=O)[nH]2)CCCC3)c1C`, the fraction fluorescence in grains is 17.3 and the inhibition is 10.8% (inactive).

On to `C=CCC(NCc1ccco1)c1ccc(OC)cc1` (centres undefined), for which the fraction fluorescence in grains turned out to be 62.5 and the inhibition was -55.5% (inactive).
